Measurements: PubChem BioAssay AID707 (Columbia University Molecular Screening Center, 2007)
Among all 91,000 compounds or so, about 310 (0.34%) were called active. The sample holds actives, similar compounds and a random draw of the others, so the mix is not that of the screen. Unmarked numbers belong to inactive results. No stated cut-off is given here; in the data, active means inhibition above about 80%; inactive means the rest.

These compounds were tested against Bifunctional epoxide hydrolase 2 (Homo sapiens) (UniProt P34913) (assay: soluble epoxide hydrolase inhibitors, primary screen, biochemical, human sEH (AID 707)). Settings: recombinant human sEH enzymatic activity assay; at 2 µM; stronger effect = higher value.
Sequence of Bifunctional epoxide hydrolase 2 (Homo sapiens) (P34913 whole entry, looked up): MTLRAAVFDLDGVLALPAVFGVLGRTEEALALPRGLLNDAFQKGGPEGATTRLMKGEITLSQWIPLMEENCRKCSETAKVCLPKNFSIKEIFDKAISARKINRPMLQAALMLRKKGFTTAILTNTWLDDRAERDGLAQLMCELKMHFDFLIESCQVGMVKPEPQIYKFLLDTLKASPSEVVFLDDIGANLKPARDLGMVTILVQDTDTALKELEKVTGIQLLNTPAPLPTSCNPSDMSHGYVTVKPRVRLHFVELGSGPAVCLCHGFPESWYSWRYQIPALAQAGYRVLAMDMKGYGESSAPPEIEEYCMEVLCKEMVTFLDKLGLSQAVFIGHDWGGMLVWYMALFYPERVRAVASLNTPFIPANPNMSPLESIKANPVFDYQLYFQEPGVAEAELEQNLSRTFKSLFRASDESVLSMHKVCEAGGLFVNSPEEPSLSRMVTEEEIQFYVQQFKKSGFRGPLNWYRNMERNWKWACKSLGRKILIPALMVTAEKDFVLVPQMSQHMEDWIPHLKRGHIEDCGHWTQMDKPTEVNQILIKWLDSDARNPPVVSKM

Row | SMILES | inhibition
1 | Cc1cccc(NC(=O)Nc2cccc(Oc3c(F)c(F)c(F)c(F)c3F)c2)c1 | 80.6% (active)
2 | CC(C)c1ccc(/C=C/C(=O)NNC(=O)c2cccnc2)cc1 | -2.9%
3 | CN(C)/C=C(\C#N)C(=O)c1cccnc1Oc1ccc(F)cc1F | 12.8%
4 | Cc1cc(C(=O)OCC(=O)Nc2ccc(F)c(F)c2)c(C)o1 | 7.9%
5 | COc1cc(C(=O)NC(=S)NCc2ccco2)cc(OC)c1OC | 12%
6 | Cc1ccccc1N/N=C/c1ccc(N2CCOCC2)cc1 | -9.2%
7 | O=C(Cc1cccc2ccccc12)Nc1ccc2oc(-c3ccccc3)nc2c1 | 50%
8 | CC(C)(CCl)C(=O)Nc1ccc(Sc2ccc(F)cc2)cc1 | 28.4%
9 | Cc1ccc(C)c(NC(=O)C2Cc3ccccc3CN2C(=O)OCc2ccccc2)c1 (stereo not drawn) | -5.4%
10 | Cc1cc([N+](=O)[O-])c(N2CCC[C@@H]2C(=O)O)c([N+](=O)[O-])c1 | 3.1%
11 | N#Cc1cc([N+](=O)[O-])ccc1Oc1cccc(/C=N/NC(=O)c2ccc(Cl)cc2)c1 | 18.1%
12 | COC(=O)CN(C(=S)Nc1ccc(Cl)cc1)C1CC(=O)N(c2ccc(OC)cc2)C1=O (stereo not drawn) | 12.2%
13 | C=CCNC(=O)c1sc(SC)cc1-c1ccc(Cl)cc1 | -13.7%
14 | CC(=O)c1cnc(SCCN2C(=O)c3ccccc3C2=O)nc1C | 8.1%
15 | COC(=O)C(NC(=O)c1ccc(OC)cc1)(Nc1ncc(S(=O)(=O)c2ccc([N+](=O)[O-])cc2)s1)C(F)(F)F (stereo not drawn) | -1.7%
16 | CCOC(=O)N1CCN(c2c(NCCCN3CCCC(C)C3)c(=O)c2=O)CC1 (stereo not drawn) | -4.6%
17 | C=CCNc1cnn(-c2ccc(C)cc2)c(=O)c1Cl | 1.9%
18 | Cc1cccc(-n2ncc(C#N)c2-n2cccc2)c1 | 0.9%
19 | Cc1ccccc1CSCCNC(=O)c1ccc(Cl)c(S(=O)(=O)N2CCOCC2)c1 | 83.4% (active)
20 | O=C(c1cccc(F)c1)N1CCN(c2ccc([N+](=O)[O-])c(N3CCCCC3)c2)CC1 | 6.5%
21 | CC1CCCCN1CC(=O)NCc1ccc2c(c1)OCO2 (stereo not drawn) | 3.9%

Row | SMILES | inhibition
22 | Cc1ccccc1OCc1nnc(SCC(=O)N2c3ccccc3Sc3ccc(Cl)cc32)o1 | -2.3%
23 | CN(C)Cc1ccccc1C1(O)c2ccccc2CSc2ccccc21 (stereo not drawn) | 5.7%
24 | Cc1cccc(NC(=S)Nc2ccc(Br)cc2)c1 | 17.8%
25 | Cc1cc(/C=C2/SC(=O)N(CC(=O)OC(C)C)C2=O)c(C)n1C | -9.2%
26 | COc1ccc(-c2cc(C(=O)n3cnc4ccccc43)c3ccccc3n2)cc1 | -13.6%
27 | Fc1ccccc1COc1ccccc1CNCc1ccncc1 | 5.2%
28 | NC(=O)C1(N2CCCCC2)CCN(C(=S)Nc2ccc(Cl)cc2)CC1 | 0.6%
29 | Cc1occc1C(=O)NNC(=S)NCC(C)C | -18%
30 | CC1(C)CC(=O)C(C=NCCN2CCN(C(=S)Nc3cccc(Cl)c3)CC2)=C(O)C1 | 13.9%
31 | CCOc1ccc(NC(=O)Nc2ccc(N(C)C(C)=O)cc2)cc1 | 82.3% (active)
32 | Cc1[nH]nc(-c2ccc(OCc3cnn(-c4ccccc4)c3)cc2O)c1Oc1ccc(Cl)cc1 | 11.4%
33 | COc1ccc(C)cc1NC(=O)CCC(=O)Nc1nnc(C(F)(F)F)s1 | 15.2%
34 | CCOc1ccc(C(CCc2ccccc2)NC(=O)c2ccc(OC)c(OC)c2)cc1OCC (stereo not drawn) | -23.6%
35 | Cc1ccc2nc(Nc3ccccc3O)nc(-c3ccccc3)c2c1 | 0.8%
36 | Cc1cc(Nc2ccccc2)nc(N)n1 | 3%
37 | O=C(CSc1ncnc2c1cnn2CCc1ccccc1)Nc1ccc(F)cc1 | 20.5%
38 | O=C(CN1C(=O)NC(Cc2ccccc2)(Cc2ccccc2)C1=O)NCC1CCCCC1 | -8.9%
39 | Cc1ccc(-c2nn(-c3ccccc3)cc2/C=N/NC(=O)c2ccc3c(c2)OCO3)cc1 | -6.2%
40 | COc1cc(OC)c(/C=N/NC(=O)c2ccc([N+](=O)[O-])cc2)cc1Br | 35.2%
41 | Cc1ccc(/C=N/NC(=O)C(NC(=O)c2ccccc2)c2n[nH]c(=O)c3ccccc23)cc1 (stereo not drawn) | -0.8%
42 | COc1ccccc1N(C)S(=O)(=O)c1ccc(C(=O)N2CCC(C(N)=O)CC2)cc1 | 12.9%

Row | SMILES | inhibition
43 | CCn1c2ccccc2c2cc(NC(=O)C/C(C)=N/NC(=O)c3ccccc3N)ccc21 | 4.8%
44 | COc1cccc(NC(=O)C2c3cc(OC)c(OC)cc3C(=O)N(C)C2c2cccnc2)c1 (stereo not drawn) | -8.1%
45 | N#C/C(=C(/O)Cc1cccc2ccccc12)c1nc2ccccc2s1 | -15.9%
46 | Cc1cc2c(c(=O)n1C)C(C(C)C)C(C#N)=C(N)O2 (stereo not drawn) | -3.6%
47 | CCCCNCc1ccc(SC)cc1 | 10.8%
48 | CCOc1ccc(Nc2nc(Cc3nnc(SCC(=O)NC4CCCC4)n3C)cs2)cc1 | 10.9%
49 | CN(C)/C(CN1CCCCC1)=C1\N=C(c2ccccc2)OC1=O | 6.9%
50 | O=C(CCCN1C(=O)c2cccc3cccc(c23)C1=O)N1CCN(Cc2ccc3c(c2)OCO3)CC1 | 5.9%
51 | CCOc1cccc(SCc2noc(C(=O)NC(C)C)c2C(=O)O)c1 | -1.8%
52 | Cc1ccccc1OC/C(O)=C(\C#N)c1nc2ccccc2[nH]1 | -13.4%
53 | Nc1nc(Br)c2ccccc2c1-c1ccc(F)cc1 | 4.8%
54 | O=C(CN1CCN(S(=O)(=O)c2ccc(Cl)s2)CC1)NCc1ccc(Cl)cc1 | -1.1%
55 | CCOC(=O)C1=C(CN2CCc3ccccc32)NC(=O)NC1c1cc(C)ccc1C (stereo not drawn) | -4.9%
56 | O=C(CNC(=O)Cc1ccccc1)NCC(=O)OCC(=O)c1ccccc1Cl | -0.5%
57 | O=C(NCCCN1CCCCC1)c1ccc2c(c1)NC(=O)C(N1CCOCC1)S2 (stereo not drawn) | 10%
58 | CCCCCC(=O)Nc1ccc2oc(-c3ccncc3)nc2c1 | 84.3% (active)
59 | O=[N+]([O-])c1ccc(NCCCN2CCOCC2)c(Cl)c1 | 19.3%
60 | Cc1onc(-c2c(Cl)cccc2Cl)c1C(=O)c1c[nH]c(C(=O)NC2CC2)c1 | 2%
61 | CCOc1ccc(S(=O)(=O)Nc2nc3cc(OC)ccc3s2)cc1 | -14.5%
62 | O=C(c1ccc(F)cc1)c1c[nH]c(C(=O)NCc2cccnc2)c1 | -11.2%
63 | Cc1ccc(NC(=S)Nc2ncccc2C)c(C)c1 | 6.9%
